{
  "source": "PubChem BioAssay (Tox21)",
  "note": "Inconclusive results are not listed. Unmarked numbers belong to inactive results. The source made the active and inactive calls. The call rests on the fitted dose curve; in most records, active means well fitted cell-killing curve with a large enough effect in the repeat runs; inconclusive means weak or mixed curves, or effect the other way; inactive means flat fitted curve, though single readings scatter. On the % scale 0 is the no-effect control and ±100 the full control effect; potency means the concentration at half of the fitted maximal effect.",
  "data": [
    {"assay": "Human pregnane X receptor (PXR) small molecule agonists, qHTS cell viability counter screen (AID 1346977); further: nearly all actives have a fitted effect of over 50% in size", "details": "PXR-Luc HepG2 viability, CellTiter-Fluor, 24 h; series mostly up to 92.4 µM; activity change, negative = cytotoxicity: at the top concentration", "source_text": "U.S. Tox21 Program National Center for Advancing Translational Sciences [NCATS] NIH Chemical Genomics Center [NCGC] U.S. Environmental Protection Agency [EPA] National Institutes of Environmental Health Sciences [NIEHS] National Toxicology Program [NTP] U.S. Food and Drug Administration [FDA] Tox21 Assay Overview: The human pregnane X receptor (hPXR) regulates the expression of several drug metabolizing enzymes and induction of these proteins is a major mechanism for developing drug resistance in cancer. One such key enzyme catalyzing the drug metabolism is cytochrome P450 3A4 (CYP3A4). Changes in CYP3A4 expression affect drug metabolism, thereby reducing the therapeutic efficacy and altering toxicological response to a drug and which finally causes adverse drug interaction. To screen Tox21 libraries for compounds that activate hPXR-mediated CYP3A4 gene expression, PXR-Luc HepG2 cells were used. Also cytotoxicity of the compounds was tested in parallel by measuring the cell viability using CellTiter-Fluor assay system in the same wells.\nTox21 Assay Protocol Summary: PXR-Luc HepG2 cells were dispensed at 2,000 per well in 5uL of assay medium containing 5% charcoal-stripped FBS into white solid bottom 1536-well plates (Corning Life Sciences, Corning, NY) using a Multidrop Combi (Thermo Scientific, Waltham, MA) dispenser. The assay plates were incubated at 37 C and 5% CO2 for 5hr, and then 23nL of compounds dissolved in DMSO and positive control were transferred using a Pintool station (Wako, San Diego, CA). The assay plates were incubated at 37C and 5% CO2 for 24hr. For cytotoxicity read, after 23hr incubation at 37C, 1uL CellTiter-Fluor reagent (Promega Corporation, Madison, WI) was added to each well of the assay plates using Flying Reagent Dispenser (FRD, Aurora Discovery, San Diego, CA). After 1hr incubation at 37C and 5% CO2, the fluorescence signal was quantified using a ViewLux plate reader (PerkinElmer, Shelton, CT).", "values": [
      {"smiles": "O=C(OCCOCCOCCOC(=O)c1ccccc1)c1ccccc1", "activity change, negative = cytotoxicity": "-0.402%"},
      {"smiles": "CCCCOC(=O)CC#N", "activity change, negative = cytotoxicity": "-0.169%"},
      {"smiles": "CC(=O)S[C@H](C(=O)N[C@H]1Cc2ccccc2[C@H]2CCC[C@@H](C(=O)O)N2C1=O)C(C)C", "activity change, negative = cytotoxicity": "2.35%"},
      {"smiles": "O=C1OC(=O)C2CC=CCC12", "note": "(stereo not given)", "activity change, negative = cytotoxicity": "4.21%"},
      {"smiles": "CC(CC(C#N)(c1ccccc1)C(C)C)N(C)C", "note": "(stereo not given)", "activity change, negative = cytotoxicity": "1.06% [at 42.5 µM]"},
      {"smiles": "CC(C(=O)O)c1ccc2c(c1)Cc1cccnc1O2", "note": "(stereo not given)", "activity change, negative = cytotoxicity": "5.35% [at 42.5 µM]"},
      {"smiles": "O=Cc1ccc([N+](=O)[O-])cc1", "activity change, negative = cytotoxicity": "-2.84%"},
      {"smiles": "O=C(N[C@@H](Cc1ccccc1)[C@@H](O)C(=O)N1C[C@@H](O)[C@@H](O)C1)c1cc2cc(Cl)ccc2[nH]1", "activity change, negative = cytotoxicity": "-0.504%"},
      {"smiles": "O=C(O)c1cc(C(=O)O)cc([N+](=O)[O-])c1", "activity change, negative = cytotoxicity": "2.95%"},
      {"smiles": "CCCCCCCCCCCCN1CCOCC1", "activity change, negative = cytotoxicity": "0.57%"},
      {"smiles": "Nc1ncnc2c1ncn2[C@@H]1O[C@H](CO)[C@@H](O)[C@H]1O", "activity change, negative = cytotoxicity": "0.949% [at 42.5 µM]"},
      {"smiles": "CC1(C)CC(=O)CC(C)(C)N1", "activity change, negative = cytotoxicity": "15.5%"},
      {"smiles": "O=S(=O)(O)c1cc(Cl)c(Cl)cc1Cl", "activity change, negative = cytotoxicity": "15.8%"},
      {"smiles": "CC1=C(C)C(=O)C(C(CCCCCC(=O)O)c2ccccc2)=C(C)C1=O", "note": "(stereo not given)", "activity change, negative = cytotoxicity": "-8.31% [at 42.5 µM]"},
      {"smiles": "CCOc1ccc2c(c1)C(C)CC(C)(C)N2", "note": "(stereo not given)", "activity change, negative = cytotoxicity": "-2.47%"},
      {"smiles": "CCCCC(CC)COCCC#N", "note": "(stereo not given)", "activity change, negative = cytotoxicity": "9.59%"},
      {"smiles": "Nc1ccccc1Nc1ccccc1", "Potency": "30.7 µM (active)"},
      {"smiles": "CC/C=C/CCO", "activity change, negative = cytotoxicity": "9.51%"},
      {"smiles": "CCC1=C(C)CN(C(=O)NCCc2ccc(S(=O)(=O)NC(=O)NC3CCC(C)CC3)cc2)C1=O", "note": "(stereo not given)", "activity change, negative = cytotoxicity": "-4.22% [at 42.5 µM]"},
      {"smiles": "Nc1ccc(C(=O)Oc2ccccc2)c(O)c1", "activity change, negative = cytotoxicity": "-2.57% [at 42.5 µM]"},
      {"smiles": "Cc1c(Cl)cccc1Nc1ccccc1C(=O)O", "activity change, negative = cytotoxicity": "0.657% [at 42.5 µM]"},
      {"smiles": "Cc1c(-c2cccnc2)c2ccccc2n1CCCCC(=O)O", "activity change, negative = cytotoxicity": "0.102%"},
      {"smiles": "COC=O", "activity change, negative = cytotoxicity": "3.92% [at 8.39 µM]"},
      {"smiles": "COc1ccc(CN(CCN(C)C)c2ncccn2)cc1", "activity change, negative = cytotoxicity": "-9.81% [at 42.5 µM]"},
      {"smiles": "CCc1c(C)[nH]c2c1C(=O)C(CN1CCOCC1)CC2", "note": "(stereo not given)", "activity change, negative = cytotoxicity": "5.29% [at 42.5 µM]"},
      {"smiles": "O=C(OCCN1CCOCC1)c1cccnc1Nc1cccc(C(F)(F)F)c1", "activity change, negative = cytotoxicity": "10.3% [at 42.5 µM]"},
      {"smiles": "CCN(CCCCOC(=O)c1ccc(OC)c(OC)c1)C(C)Cc1ccc(OC)cc1", "note": "(stereo not given)", "activity change, negative = cytotoxicity": "-6.29% [at 42.5 µM]"},
      {"smiles": "O=C(O)c1ccccc1-n1cc(C(=O)O)c(=O)c2cc(Nc3c(F)cc(F)cc3Cl)c(Cl)cc21", "activity change, negative = cytotoxicity": "10.1%"},
      {"smiles": "FC1(F)C(F)(F)C(F)(F)C2(F)C(F)(C1(F)F)C(F)(F)C(F)(F)C1(F)C(F)(F)C(F)(F)C(F)(F)C(F)(F)C12F", "note": "(stereo not given)", "activity change, negative = cytotoxicity": "29.8%"},
      {"smiles": "CCCC1CCOC(C)S1", "note": "(stereo not given)", "activity change, negative = cytotoxicity": "8.26%"},
      {"smiles": "CC1(COc2ccc(CC3SC(=O)NC3=O)cc2)CCCCC1", "note": "(stereo not given)", "activity change, negative = cytotoxicity": "-10.9% [at 42.5 µM]"},
      {"smiles": "CCCCCCCCOCCCN", "Potency": "61.1 µM (active)"},
      {"smiles": "O=C(c1ccc(Cl)cc1)c1ccc(Cl)cc1", "activity change, negative = cytotoxicity": "2.9%"},
      {"smiles": "Cc1ccc(NC=O)c(C)c1", "activity change, negative = cytotoxicity": "11.2%"},
      {"smiles": "O=C1CCCN1CCO", "activity change, negative = cytotoxicity": "-5.17%"},
      {"smiles": "Cc1ccc2c(Cl)cc(Cl)c(O)c2n1", "activity change, negative = cytotoxicity": "-0.682% [at 42.5 µM]"},
      {"smiles": "CC(=O)Nc1cccc(N)c1", "activity change, negative = cytotoxicity": "10.4%"},
      {"smiles": "C/C(=C(\\CCO)SS/C(CCO)=C(\\C)N(C=O)Cc1cnc(C)nc1N)N(C=O)Cc1cnc(C)nc1N", "activity change, negative = cytotoxicity": "10.4% [at 42.5 µM]"},
      {"smiles": "CC(=O)Oc1cccc2c1C(=O)c1c(OC(C)=O)cc(C(=O)O)cc1C2=O", "Potency": "29.8 µM (active)"},
      {"smiles": "C1CCN(CN2CCCCC2)CC1", "activity change, negative = cytotoxicity": "0.429%"}
    ]}
  ]
}
